Assay [1] is described as follows: NCI Yeast Anticancer Drug Screen. Data for the rad50 strain (AID 155).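 Also: 0% = growth of vehicle-only cultures of the same strain.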 As to conditions: S. cerevisiae rad50 strain growth inhibition; at 50.0 µM; active compounds read high. The procedure, abridged: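 DNA repair mutant yeast, compound exposure, growth read-out; inhibition is taken relative to vehicle.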
Assay [2] is described as follows: NCI Yeast Anticancer Drug Screen. Data for the mec2-1 strain (AID 157). As to conditions: S. cerevisiae mec2-1 strain, at 50.0 µM, active compounds read high. The procedure, abridged: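 Mutant yeast (mec2-1) grown with compound; growth inhibition relative to vehicle control reported.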
Assay [3] can be described thus: NCI Yeast Anticancer Drug Screen. Data for the sgs1 mgt1 strain (AID 161).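 Also: 0% = growth of cultures given vehicle only.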 Conditions: S. cerevisiae sgs1 mgt1 strain, at 50.0 µM, active compounds read high. The procedure, abridged:
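Percent growth inhibition was derived by comparing compound-exposed mutant yeast with vehicle-exposed cultures. The strain carries alterations in DNA damage repair.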

Assay [4] in a line: NCI Yeast Anticancer Drug Screen. Data for the cln2 rad14 strain (AID 165).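 Also: 0% = growth equal to vehicle treated cultures.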 As to conditions: S. cerevisiae cln2 rad14 strain, at 50.0 µM, active compounds read high. The procedure, abridged: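 Readout is yeast growth inhibition versus vehicle-treated controls, using a strain with cln2 and rad14 alterations exposed to compound.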
Assay [5] can be described thus: NCI Yeast Anticancer Drug Screen. Data for the bub3 strain (AID 167). As to conditions: S. cerevisiae bub3 mutant strain, at 50.0 µM, active compounds read high. The procedure, abridged: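 In this screen, a yeast mutant lacking normal mitotic checkpoint function is challenged with compound. Relative growth versus vehicle gives the inhibition value.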
Assay [6] in a line: NCI Yeast Anticancer Drug Screen. Data for the mlh1 rad18 strain (AID 175). Conditions: S. cerevisiae mlh1 rad18 strain growth inhibition; at 50.0 µM; active compounds read high. The procedure, abridged: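 Genetically defined yeast (DNA repair-deficient) exposed to compounds; growth inhibition determined relative to vehicle.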

Compounds without any hit were thinned out: in the full panel of roughly 79,000, 15% have a hit. Unmarked numbers belong to inactive results. Active and inactive are the calls of the source. Rule as the data show it: active = growth inhibition above about 70%; inactive = the rest.

As to `[CH3][Sn]1([CH3])[O]C(=O)C(=O)[O]1`, the growth inhibition in assay [1] is 12.2%; in assay [2], 19.4%; in assay [3], 2.4%; in assay [4], -26.8%; in assay [5], -9.6%; in assay [6], 7.8%.
Turning to `CC(=O)NC1C([Se][As](C)C)OC(COC(C)=O)C(OC(C)=O)C1OC(C)=O` (centres undefined), the growth inhibition is -15.2% in assay [1]; -20.4% in assay [2]; 23.6% in assay [3]; -7.3% in assay [4]; -2.95% in assay [5]; -6.5% in assay [6].
In the case of `CC1(C)N=C(N)N=C(N)N1c1ccc(OCCCOc2ccc(S(=O)(=O)F)cc2)cc1`, the growth inhibition in assay [1] was 35.1%; in assay [2], 72.8% (active); in assay [3], 89.1% (active); in assay [4], -7.65%; in assay [5] it was 31.5%; in assay [6] it was 84.5% (active).
As for `N#CC1=C(C#N)C(=O)C(Cl)=C(Cl)C1=O`, the growth inhibition was 14.9% in assay [1]; 24.9% in assay [2]; 16.9% in assay [3]; 8.7% in assay [4]; 16.6% in assay [5]; 29.2% in assay [6].
In the case of `O=P(NCCCl)(NCCCl)Oc1ccccc1`, the growth inhibition in assay [1] was -19.5%; in assay [2], -0.5%; in assay [3], -18.8%; in assay [4], -16.1%; in assay [5] it was -7.25%; in assay [6] it was -13.1%.
For `Cc1ccc(N=C(C(c2ccccc2)c2ccccc2)N(CCCl)CCCl)cc1`, the growth inhibition is 24.2% in assay [1]; 3.45% in assay [2]; 19.9% in assay [3]; 13.3% in assay [4]; 18.1% in assay [5]; 24.1% in assay [6].
Regarding `Cc1ccc([NH-])c([NH-])c1.[Cl][Pt+2][Cl]`, the growth inhibition in assay [1] is 22.1%; in assay [2], 0.25%; in assay [3] it was 30.4%; in assay [4] it was 12.3%; in assay [5] it was -2.85%; in assay [6], 13.7%.
Turning to `CCOP(=O)(OCC)C(O)c1ccc(Cl)cc1` (centres undefined), the growth inhibition is -5.1% in assay [1]; -13.8% in assay [2]; -0.6% in assay [3]; -9.35% in assay [4]; 22.3% in assay [5]; -11.3% in assay [6].
Take `CCCCN1C(=O)CC(=O)N(c2ccccc2)C1=O`: the growth inhibition in assay [1] was -8.55%; in assay [2], -28%; in assay [3], -3.8%; in assay [4] it was 14.3%; in assay [5], -14.4%; in assay [6], -4.35%.
For the compound `CC(=O)c1cn(Cc2ccccc2)c2ccccc12`, the growth inhibition was 5.75% in assay [1]; -14.2% in assay [2]; -6.7% in assay [3]; -73.5% in assay [4]; -19.6% in assay [5]; -2.9% in assay [6].
`O=[N+]([O-])c1ccc(/C=C/c2ccc(S(=O)(=O)F)cc2Cl)c(Cl)c1`: the growth inhibition is -13.2% in assay [1]; -11.2% in assay [2]; 0.75% in assay [3]; -34.3% in assay [4]; -6.7% in assay [5]; -4.35% in assay [6].
As to `c1ccc(-c2c[se]nn2)cc1`, the growth inhibition in assay [1] was 4.65%; in assay [2] it was -10.1%; in assay [3], -2.6%; in assay [4] it was -26.6%; in assay [5] it was -11.2%; in assay [6], 10.1%.
For `CCC(C)OP(=S)(S)OC(C)CC.[Zn+2]` (centres undefined), the growth inhibition in assay [1] is 1.8%; in assay [2] it was 22.3%; in assay [3], -6%; in assay [4], -5.55%; in assay [5], 25.2%; in assay [6], -5.95%.
For the compound `COc1ccc2c3c1OC1C(OC)(OC)C=C[C@@]4(Br)[C@@H](C2)N(CC2CC2)CC[C@]314` (some centres undefined), the growth inhibition is 34.1% in assay [1]; 5.6% in assay [2]; -35.1% in assay [3]; -8.55% in assay [4]; -9.9% in assay [5]; -44.6% in assay [6].
Turning to `O=C1NC(=O)C(O)(C2=C(O)CCC2=O)C(=O)N1`, the growth inhibition was 12.8% in assay [1]; -0.3% in assay [2]; 4.9% in assay [3]; -25.6% in assay [4]; 13.9% in assay [5]; 10.4% in assay [6].
With `CN1CCOP(=O)(Oc2ccccc2)N1` (centres undefined), the growth inhibition in assay [1] was -46%; in assay [2], -17.4%; in assay [3], -26.1%; in assay [4] it was -64.2%; in assay [5], 4.5%; in assay [6] it was -16.1%.
For the compound `CS(=N)(=O)CCC(N)C(=O)O` (centres undefined) (tested in a mixture with another compound), the growth inhibition in assay [1] was 4.7%; in assay [2] it was 21.2%; in assay [3], -12.8%; in assay [4], -1.95%; in assay [5] it was 17.8%; in assay [6], 2.1%.
With `CN(C)P(=O)(CC(O)c1ccccc1)N(C)C` (centres undefined), the growth inhibition in assay [1] is 18.6%; in assay [2], -2.05%; in assay [3] it was -14.5%; in assay [4], -8.05%; in assay [5], 8.5%; in assay [6] it was 10.9%.
Take `CCC[CH2][Sn]([Cl])([Cl])[CH2]CCC.c1ccncc1`: the growth inhibition in assay [1] is 95.5% (active); in assay [2] it was 97.5% (active); in assay [3], 98.2% (active); in assay [4], 98.3% (active); in assay [5] it was 98.2% (active); in assay [6], 98% (active).

These data come from PubChem BioAssay (NCI).
